A selection: hits, their analogues and other compounds. The true share with any hit is near 4.8%.
hcDAF-12 act: H. contortus DAF-12 nuclear receptor activators, primary screen, cell-based, luminescence, HEK293, lit1-tk-luc reporter | HEK293 hcDAF-12 lit1-tk-luc reporter; 0% DMSO, 100% Δ7-dafachronic acid | activation, % at 6.8 µM | 1.4% of 370,000 active;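 active means activation above the mean of all tested compounds plus 3 SD, cut at about 5.5% in these data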
ssDAF-12 act: S. stercoralis DAF-12 nuclear receptor activators, primary screen, cell-based, luminescence, HEK293, GRIP1 co-expression, lit1-tk-luc. HEK293 ssDAF-12/GRIP1 lit1-tk-luc reporter; % of 3 µM dafachronic acid response. 1% of 370,000 active. AID 652126, 2013. activation, % at 6.8 µM;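 active means activation above the mean over all tested compounds plus 3 SD, cut at about 0.9% in these data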
DAX1 inh-1: DAX1 (NR0B1) inhibitors, primary screen, cell-based, HEK293, Gal4-DAX1, luciferase luminescence | Nuclear receptor subfamily 0 group B member 1 (Homo sapiens), P51843 | HEK293 Gal4-DAX1 luciferase reporter | inhibition, % at 6.75 µM | 0.99% of 340,000 active;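 active means inhibition above the mean over all tested compounds plus 3 SD, cut at about 4.2% in these data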;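 further: inhibition shows as a rise in luminescence from relieved DAX1 repression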
DAX1 inh-2: DAX1 (NR0B1) inhibitors on StAR promoter, primary screen, cell-based, luminescence, SF-1 (NR5A1), full-length DAX-1 | HEK293T StAR-luciferase reporter, SF-1/DAX-1 repression relief | AID 652010, 2013 | 1.1% of 370,000 active | inhibition, % at 6.8 µM;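 active means inhibition above the mean over all tested compounds plus 3 SD, cut at about 3.6% in these data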;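 further: higher inhibition means more luminescence from relief of DAX-1 repression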
hgDAF12 agonist: H. glycines DAF-12 receptor agonists, primary screen, cell-based, luminescence, HEK293, GAL4 fusion, UAS-luciferase; Nuclear hormone receptor DAF-12 (Heterodera glycines), GAL4 fusion; HEK293 GAL4-hgDAF12 UAS-luciferase reporter, agonist luminescence; normalized to butyrate control; AID 687014, 2013; activation, % at 6.8 µM; 1.8% of 370,000 active;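 active means activation above a cutoff set at the mean of all screened compounds plus 3 SD, cut at about 10% in these data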
SMARCA2 activ: SMARCA2 (BRM) function activators, primary screen, cell-based, luminescence, high throughput. MG213 cells, MMTV-luciferase reporter, dexamethasone, overnight. activation, % at 9.1 µM. 1% of 370,000 active; in the data active means activation above about 7.8%
DAX1 inh confirm: DAX1 (NR0B1) inhibitors relieving SF-1 repression, confirmation, cell-based, luminescence, HEK293T, full-length DAX-1, SF-1 activated StAR promoter. HEK293T StAR-promoter luciferase reporter, SF-1/DAX-1 repression. shares compounds with DAX1 inh-2. 87% of 2,400 active. inhibition, % at 6.8 µM;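 active means inhibition above the average of every tested compound plus 3 SD, cut at about 3.8% in these data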
Target sequence (P51843 whole entry, looked up): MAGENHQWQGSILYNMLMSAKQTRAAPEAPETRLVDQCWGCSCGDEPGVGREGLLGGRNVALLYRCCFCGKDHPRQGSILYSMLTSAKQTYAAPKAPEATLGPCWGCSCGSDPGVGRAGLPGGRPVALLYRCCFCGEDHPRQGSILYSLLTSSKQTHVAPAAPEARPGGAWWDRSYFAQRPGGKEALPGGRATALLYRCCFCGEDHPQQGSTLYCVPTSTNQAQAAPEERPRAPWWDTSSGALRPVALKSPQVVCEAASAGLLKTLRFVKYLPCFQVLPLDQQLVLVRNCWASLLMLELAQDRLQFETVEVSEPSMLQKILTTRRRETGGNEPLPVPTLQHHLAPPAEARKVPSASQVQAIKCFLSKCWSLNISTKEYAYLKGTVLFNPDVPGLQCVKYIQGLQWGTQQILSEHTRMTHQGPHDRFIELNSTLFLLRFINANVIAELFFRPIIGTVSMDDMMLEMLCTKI
SF1 mutant ctr: StAR reporter signal changes without DAX1, counter-screen for DAX1 inhibitor project, cell-based, luminescence, AF-2 mutant SF-1, transactivation; shares compounds with DAX1 inh-2; HEK293 StAR-luciferase, SF-1 AF2 mutant; inhibition, % at 6.8 µM; 78% of 2,400 active;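 active means inhibition above the mean of all tested compounds plus 3 SD, cut at about 3% in these data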
Numbers stand for hits; – = inactive; · = no result given.

SMILES	hcDAF-12 act	ssDAF-12 act	DAX1 inh-1	DAX1 inh-2	hgDAF12 agonist	SMARCA2 activ	DAX1 inh confirm	SF1 mutant ctr
CC(C)c1ccc(C(=O)NCCCN2CCN(CCCNC(=O)c3ccc(C(C)C)cc3)CC2)cc1	–	–	–	–	–	–	·	·
O=C(c1ccc2nc(Cc3ccccc3F)oc2c1)N1CC[C@H](O)C1	–	–	–	6.2	–	–	5.9	–
O=C(COc1ccc(F)cc1)Nc1nccs1	–	–	–	7.5	12	–	11	6.3
NC1=NN=C(N2N=C(c3ccco3)CC2(O)C(F)(F)F)n2ncnc2C1 (centres undefined)	–	–	–	–	–	–	·	·
COc1ccc(/C=C2\CCc3ccccc3C2=O)cc1OC	–	–	–	–	–	–	·	·
Cc1cccc(C(=O)OCC(=O)NN2C(=O)NC3(CCC(C)CC3)C2=O)c1O (centres undefined)	–	–	–	–	–	–	·	·
O=C(c1ccc(C#Cc2ccccc2)cc1)N1CCC(O)CC1	–	–	·	4.9	11	–	7.2	4.1
CC(=O)Nc1ccc(C(C)=NNC(=O)C2CCCC2)cc1	–	–	·	4.6	–	–	–	–
COc1ccc2oc(C(=O)OCC(=O)N3CCC(C)CC3)c(C)c2c1	–	–	–	–	–	–	·	·
CC(O)(c1cccnc1)c1nc(-c2cccc(F)c2)cs1 (centres undefined)	–	–	·	–	–	–	·	·
Cc1ccc(S(=O)(=O)N2CC3CCCN3c3ccc(C(F)(F)F)cc32)cc1 (centres undefined)	–	–	–	–	–	–	·	·
CC(C)C(=O)Nc1nnc(COc2ccc(Cl)cc2)s1	–	–	–	–	–	–	·	·
COc1ccc(/C=N/NC(=O)CCNc2n[nH]c(=O)[nH]c2=O)c(OC)c1	–	–	–	–	–	–	·	·
O=C(/C=C/c1cccs1)NC(=S)Nc1ccc(C(=O)O)cc1	–	–	–	–	–	–	·	·
Cc1ccnc(NC(=O)CC(NC(=O)c2ccccc2Cl)c2ccccc2)c1 (centres undefined)	–	–	–	6.1	11	–	7.0	7.0
Cc1ccsc1C(=O)OCC(=O)N(C)C1CCCCC1	5.9	–	–	10	12	–	11	6.3
O=C(N/N=C/c1ccc(OC(=O)c2cccs2)cc1)c1ccccn1	–	–	–	6.9	–	–	8.1	4.7
CCOC(=O)c1sc2nc3c(SCCC(=O)O)cc(C(=O)c4cc(OC)ccc4O)cn3c(=O)c2c1C	–	–	–	–	–	–	·	·
O=C(c1cccs1)N1CCN(C(=O)c2cn(-c3ccccc3)nc2-c2ccccc2)CC1	–	–	–	7.7	–	–	5.8	3.4
CN(NS(=O)(=O)c1ccc([N+](=O)[O-])cc1)c1ccccc1	–	–	–	–	–	–	·	·
CCN(CC)c1ccc(S(=O)(=O)N2CCOCC2)cc1NC(=O)COC(=O)c1cccnc1SC	–	–	–	5.3	–	–	–	–
Cc1ccc(CNC(=O)Nc2ccc(Cl)cc2)cc1	–	–	–	5.2	–	–	–	–
COC(=O)C1=C(C)N(Cc2ccc(F)cc2)C(=S)NC1c1cccc(Br)c1 (centres undefined)	–	–	·	–	–	–	·	·
Cc1[nH]c2ccc(C(=O)NC3CCC(C)CC3)cc2c1C (centres undefined)	–	–	–	5.4	13	–	6.8	3.3
COc1ccc(-c2csc(-c3ccc(C(=O)O)cc3)n2)cc1	–	–	–	4.7	12	–	12	7.0
SMILES	hcDAF-12 act	ssDAF-12 act	DAX1 inh-1	DAX1 inh-2	hgDAF12 agonist	SMARCA2 activ	DAX1 inh confirm	SF1 mutant ctr
Cc1ccnc(NC(=O)CNC(=O)c2ccccc2Br)c1	–	–	–	5.0	–	–	7.0	3.7
Cc1ccc(CC(=O)Nc2ccc(Cl)cn2)cc1	–	–	–	–	–	–	·	·
CC(=O)N1CCN(C(=O)C2(NC(=O)Nc3ccccc3Cl)CCCCC2)CC1	–	–	–	–	–	–	·	·
Cc1ccnc(NC(=O)c2ccccc2[N+](=O)[O-])c1	–	–	–	–	–	–	·	·
Cc1ccc(C)c(OCc2cc(C(=O)N3C[C@@H](C)O[C@@H](C)C3)no2)c1	–	–	–	4.6	–	–	4.8	4.2
O=C(C=Cc1ccccc1)N1CCCCC1	–	–	–	5.2	–	–	6.2	4.7
Oc1ccc2ccc(Cl)cc2c1	–	–	–	–	–	–	·	·
O=C(Nc1ccc([N+](=O)[O-])cc1Cl)c1cc(Cl)ccc1O	–	–	–	6.7	12	–	–	–
COc1ccc2oc(C(=O)Nc3nnc(C)s3)c(C)c2c1	–	–	–	10.4	10.9	–	16.1	5.9
Cc1ccc(N)c([N+](=O)[O-])c1	–	–	–	–	–	–	·	·
O=C(Nc1nccs1)c1ccc(N2CCOCC2)c([N+](=O)[O-])c1	–	–	–	7.0	–	–	8.4	5.4
COC(=O)/C(=C1/Oc2cc3c(cc2S1)OCO3)C(F)(F)F	–	–	–	–	–	–	·	·
Cc1ccc(S(=O)(=O)N2CCN(C(=O)Cn3cnc4c3c(=O)n(C)c(=O)n4C)CC2)cc1C	–	–	–	5.0	–	–	–	–
CNc1snc(C)c1C(=O)OC(C)C(=O)Nc1cccc(OC)c1 (centres undefined)	–	–	–	–	–	–	·	·
CCOC1=C2CN(S(=O)(=O)c3ccc(C)cc3)[C@@H](c3cccs3)C[C@H]2[C@H]2C(=O)N(c3ccccc3)C(=O)[C@H]2C1	–	–	·	4.5	–	–	–	–
O=c1oc(Nc2cccc(Cl)c2)nc2ccccc12	–	–	–	5.4	–	–	10.4	4.8
CCCN1CCN(CCCNC(=O)c2ccc3nc(N4CCC(C)CC4)sc3c2)CC1	–	–	–	6.0	–	–	9.2	4.8
O=C(Nc1ccccc1)c1ccc(NC(=O)C2CC2)cc1	–	–	–	6.5	–	–	7.7	5.2
O=C(CSc1nnc(-c2ccccc2F)o1)N1CCNC1=O	–	–	–	7.7	–	–	11	6.8
O=C(O)c1cc(N/N=C/c2ccc3c(c2)OCO3)ccc1Cl	6.0	–	–	6.7	–	–	6.3	3.1

Screens deposited in PubChem BioAssay by The Scripps Research Institute Molecular Screening Center.
